This is part of a sample that, as a whole, favours compounds with a hit. Of some 83,000 tested, about 20% had one in any assay.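 Single-concentration screen, 48 h exposure, 96-well plates. Endpoint: percent growth. Below 10 = active.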 A number with no mark means an inactive call. Calls of active or inactive are those of the source.
How the values were obtained:
Test in all cases: NCI-60 one-dose screen, 48 h (100 = growth as untreated, 0 = no growth, -100 = all killed)
SR leukemia = conditions: 10 µM unless noted
RPMI-8226 leukemia = conditions: 10 µM unless noted
OVCAR-8 ovarian = conditions: 10 µM unless noted
OVCAR-5 ovarian = conditions: 10 µM unless noted
OVCAR-4 ovarian = conditions: 10 µM
SK-OV-3 ovarian = conditions: 10 µM unless noted
IGROV1 ovarian = conditions: 10 µM unless noted
OVCAR-3 ovarian = conditions: 10 µM unless noted
HS 578T breast = conditions: 10 µM unless noted
NCI/ADR-RES ovarian = conditions: 10 µM unless noted
T-47D breast = conditions: 10 µM unless noted
MDA-MB-435 melanoma = conditions: 10 µM unless noted
MCF7 breast = conditions: 10 µM unless noted
HCT-116 colon = conditions: 10 µM unless noted
HCC-2998 colon = conditions: 10 µM unless noted
KM12 colon = conditions: 10 µM unless noted
BT-549 breast = conditions: 10 µM unless noted
SW-620 colon = conditions: 10 µM unless noted

Structure (SMILES)	growth (SR leukemia)	growth (RPMI-8226 leukemia)	growth (OVCAR-8 ovarian)	growth (OVCAR-5 ovarian)	growth (OVCAR-4 ovarian)	growth (SK-OV-3 ovarian)	growth (IGROV1 ovarian)	growth (OVCAR-3 ovarian)	growth (HS 578T breast)	growth (NCI/ADR-RES ovarian)	growth (T-47D breast)	growth (MDA-MB-435 melanoma)	growth (MCF7 breast)	growth (HCT-116 colon)	growth (HCC-2998 colon)	growth (KM12 colon)	growth (BT-549 breast)	growth (SW-620 colon)
CCOC(=O)CC(c1ccccc1)C(C#N)c1ccccc1 (centres undefined)	97.3%	91.3%	99.2%	110%	98.7%	95.1%	108%	98.9%	89.4%	109%	89.6%	96.4%	99.8%	92%	114%	92.3%	–	–
CC(C)c1ccc(C(=O)Nc2sc3c(c2C#N)CCC(=O)C3)cc1	-11.7% (active)	-35.2% (active)	13.7%	11.1%	-78% (active)	20.8%	18.4%	-33.4% (active)	25.4%	3.12% (active)	–	-14.4% (active)	4.86% (active)	-2.81% (active)	20.7%	5.49% (active)	-9.76% (active)	-19.1% (active)
COc1cc2c(c(OC)c1)C1c3cc(OC)ccc3NC(=O)N1CC2 (centres undefined)	24%	81.9%	95.1%	93.7%	96.2%	93.1%	80.2%	81.9%	90.2%	51.5%	88.7%	9.36% (active)	58.3%	65.2%	94%	49.4%	–	49.4%
COc1cc(NCc2ccccc2O)c2ncccc2c1	82.4%	46.9%	102%	69.6%	82.3%	107%	90.4%	97.2%	149%	71.9%	90.4%	103%	95.2%	64%	108%	103%	–	102%
COC(=O)c1c(C)[nH]c(/C=C2\N=C(c3ccc[nH]3)C=C2OC)c1C	4.93% (active)	-16.1% (active)	-7.15% (active)	0.695% (active)	-67.2% (active)	48.4%	-8.84% (active)	-40.6% (active)	-27.4% (active)	13.3%	–	-44.9% (active)	1.82% (active)	-75% (active)	-40.9% (active)	-2.32% (active)	0.541% (active)	1.56% (active)
COc1cc(OC)c(/C=C/C(=O)c2c(N)cc(OC)cc2OC)c(OC)c1	29.2%	13.5%	19.9%	29.7%	80.1%	5.56% (active)	32.5%	-45.5% (active)	–	-16.2% (active)	49.9%	-27.3% (active)	25%	14.8%	29.4%	11.5%	19.3%	15%
CCCCC(CC)COC(=O)C[N+](C)(C)CCOC(c1ccccc1)c1ccccc1 (centres undefined)	-30.2% (active)	-61% (active)	48.8%	75.6%	22.9%	59%	-0.732% (active)	19.2%	69.7%	99.1%	–	0.527% (active)	33.6%	31.7%	3.56% (active)	–	17.6%	–
COc1ccc(/C=C/C(=C/c2c(O)[nH]c3cc(Br)ccc23)N=O)cc1	70.2%	123%	104%	110%	101%	114%	103%	114%	–	111%	103%	108%	104%	99.7%	121%	97.1%	106%	113%
CC(C)c1ccc(C(=O)Nc2nc3ccc(O)cc3s2)cc1	17.1%	28.9%	40.6%	40.6%	33.9%	89.2%	49.1%	54.1%	72.3%	25.7%	–	22%	9.03% (active)	39.6%	-8.31% (active)	15.7%	55.5%	16%
COc1cc2c(cc1OCCCCCOc1ccc(-n3c(C)nc4ccccc4c3=O)cc1)N=C[C@@H]1CCCN1C2=O	-25.4% (active)	-35% (active)	9.85% (active)	10.5%	-27.8% (active)	-0.258% (active)	-28.7% (active)	-15.8% (active)	–	-14.6% (active)	-7.89% (active)	-58.1% (active)	-53.6% (active)	0.749% (active)	-61.7% (active)	-45.7% (active)	-89.2% (active)	-13.8% (active)
COc1ccc2nc3c(cc2c1)C(=O)CC(c1ccccc1)C3 (centres undefined)	17.7%	55.4%	39%	61.2%	92.7%	52.2%	35.8%	-7.18% (active)	–	13.2%	75%	-67.7% (active)	56.2%	11.1%	91.3%	10.8%	51.7%	17.8%
N#Cc1ccc(-c2ccc(COc3ccc(CC4SC(=O)NC4=O)cc3)cc2)cc1 (centres undefined)	45.1%	48.5%	58.3%	96.2%	40.8%	69.9%	68.4%	64.7%	72.5%	–	35.8%	45.4%	38.1%	42.5%	83.2%	61.9%	–	–
